Experimental data: PubChem BioAssay (NCI)
Compounds without any hit were thinned out: in the full panel of roughly 79,000, 15% have a hit. Calls of active or inactive are those of the source. No stated cut-off is given here; in the data, active means growth inhibition above about 70%; inactive means the rest.

Assays:
[1] = NCI Yeast Anticancer Drug Screen. Data for the mec2-1 strain (AID 157); conditions: S. cerevisiae mec2-1 strain, hits give high values
How it was run: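 Cells of the genetically defined mec2-1 yeast strain are incubated with test compound. Inhibition of growth is calculated against vehicle-treated controls.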

[2] = NCI Yeast Anticancer Drug Screen. Data for the rad14 strain (AID 159);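 further: 0% = growth of vehicle-treated control cultures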; conditions: S. cerevisiae rad14 strain growth inhibition, hits give high values
How it was run: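 Compound-treated yeast with a defined DNA-repair lesion; growth inhibition normalised to vehicle-treated cultures.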

[3] = NCI Yeast Anticancer Drug Screen. Data for the sgs1 mgt1 strain (AID 161);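 further: 0% = growth of cultures given vehicle only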; conditions: S. cerevisiae sgs1 mgt1 strain, hits give high values
How it was run: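 Inhibition of yeast growth, normalised to vehicle-treated controls, is reported for a strain bearing genetic alterations in DNA damage repair.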

[4] = NCI Yeast Anticancer Drug Screen. Data for the CLN2oe strain (AID 163);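 further: 0% = growth of vehicle-only control cultures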; conditions: S. cerevisiae CLN2oe strain, hits give high values
How it was run: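 Strain altered in cell-cycle control, incubated with compound; growth compared to solvent-treated controls.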

[5] = NCI Yeast Anticancer Drug Screen. Data for the cln2 rad14 strain (AID 165);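 further: 0% = growth equal to vehicle treated cultures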; conditions: S. cerevisiae cln2 rad14 strain, hits give high values
How it was run: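 The screen exposed genetically defined yeast (cln2 rad14) to test compounds and scored growth inhibition relative to vehicle-treated controls.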

[6] = NCI Yeast Anticancer Drug Screen. Data for the bub3 strain (AID 167); conditions: S. cerevisiae bub3 mutant strain, hits give high values
How it was run: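 Growth of a checkpoint-deficient yeast mutant is measured after compound exposure. Values represent inhibition relative to vehicle.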

[7] = NCI Yeast Anticancer Drug Screen. Data for the wt2 strain (AID 169);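 further: 0% = growth of vehicle-treated yeast cultures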; conditions: S. cerevisiae wt2 strain growth inhibition, hits give high values
How it was run: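 Steps: yeast strain treated with compound; growth recorded; inhibition calculated relative to cultures given vehicle alone.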

[8] = NCI Yeast Anticancer Drug Screen. Data for the mlh1 strain (AID 171);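 further: 0% = growth of vehicle-treated control cultures of the same strain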; conditions: S. cerevisiae mlh1 strain growth inhibition, hits give high values
How it was run: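 Yeast screen: mutant strain plus compound, growth scored against vehicle control wells.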

[9] = NCI Yeast Anticancer Drug Screen. Data for the sgs1 strain (AID 173);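 further: 0% = growth of vehicle-only control cultures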; conditions: S. cerevisiae sgs1 mutant, hits give high values
How it was run: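 Inhibition of yeast growth served as the measure. The mutant strain was treated with each compound, and growth was normalised to cultures receiving vehicle alone.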

[10] = NCI Yeast Anticancer Drug Screen. Data for the mlh1 rad18 strain (AID 175); conditions: S. cerevisiae mlh1 rad18 strain growth inhibition, hits give high values
How it was run: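 Compound-treated yeast growth, normalised to vehicle controls. Strain bears defined DNA repair mutations.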

[11] = NCI Yeast Anticancer Drug Screen. Data for the rad18 strain (AID 177); conditions: S. cerevisiae rad18 mutant growth inhibition, hits give high values
How it was run: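 Inhibition values reflect reduced yeast growth compared with vehicle-treated controls, using a strain engineered with a DNA damage repair defect.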

[12] = NCI Yeast Anticancer Drug Screen. Data for the rad52 strain (AID 147);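 further: 0% = growth of vehicle-treated control cultures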; conditions: S. cerevisiae rad52 mutant growth inhibition, hits give high values
How it was run: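 Genetically altered yeast (DNA damage repair defect) treated with compound; inhibition calculated relative to vehicle.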

[13] = NCI Yeast Anticancer Drug Screen. Data for the wt1 strain (AID 149);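 further: 0% = growth of vehicle-treated wt1 cultures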; conditions: S. cerevisiae wt1 strain (SPY 50644) growth inhibition, hits give high values
How it was run: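 Readout: yeast growth inhibition, normalised to vehicle controls, in the wt1 strain exposed to test compounds.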

[14] = NCI Yeast Anticancer Drug Screen. Data for the rad50EPP+ strain (AID 151);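 further: 0% = growth of vehicle-treated control cultures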; conditions: S. cerevisiae rad50 mutant strain, hits give high values
How it was run: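 Strain rad50EPP+; compound exposure; % growth inhibition vs vehicle.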

[15] = NCI Yeast Anticancer Drug Screen. Data for the mgt1 strain (AID 153); conditions: S. cerevisiae mgt1 mutant growth inhibition, hits give high values
How it was run: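 Read-out: yeast growth inhibition vs vehicle control. Strain mgt1, drawn from a panel altered in DNA damage repair or cell cycle control.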

[16] = NCI Yeast Anticancer Drug Screen. Data for the rad50 strain (AID 155);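 further: 0% = growth of vehicle-only cultures of the same strain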; conditions: S. cerevisiae rad50 strain growth inhibition, hits give high values
How it was run: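 Compounds were tested on a yeast strain with an engineered DNA damage repair alteration; the reported value is growth inhibition normalised to vehicle treatment.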

[17] = at 5.0 µM (retest, dose inferred, filed as 0.5)
[18] = at 50.0 µM (retest, dose inferred, filed as 5.0)

Measured: growth inhibition

Nc1ccc(S(=O)(=O)Nc2nc3c(c(=O)[nH]2)CCCC3)cc1
inactive: [1]; [17] 28% | [1]; at 11.0 µM 48% | [2]; at 1.2 µM 19% | [2]; at 3.7 µM 33% | [3]; [17] 44% | [4]; at 1.2 µM 5% | [4]; at 3.7 µM 5% | [4]; at 11.0 µM 21% | [5]; [17] 8% | [6]; at 1.2 µM 33% | [6]; at 3.7 µM 40% | [6]; [17] 14% | [7]; at 1.2 µM 29% | [8]; at 1.2 µM 8% | [8]; at 3.7 µM 20% | [9]; at 1.2 µM 36% | [9]; at 3.7 µM 47% | [11]; at 1.2 µM 33% | [11]; at 3.7 µM 48%
active: [1]; at 33.0 µM 99% | [1]; [18] 99% | [1]; at 50.0 µM 99.5% | [1]; at 100.0 µM 99% | [2]; at 11.0 µM 94% | [2]; at 33.0 µM 100% | [2]; at 100.0 µM 100% | [3]; [18] 99% | [3]; at 50.0 µM 99.5% | [4]; at 33.0 µM 99% | [4]; at 100.0 µM 99% | [5]; [18] 99% | [5]; at 50.0 µM 99.2% | [6]; at 11.0 µM 92% | [6]; at 33.0 µM 99% | [6]; [18] 98% | [6]; at 50.0 µM 99.3% | [6]; at 100.0 µM 99% | [7]; at 3.7 µM 73% | [7]; at 11.0 µM 99% | [7]; at 33.0 µM 100% | [7]; at 100.0 µM 100% | [8]; at 11.0 µM 75% | [8]; at 33.0 µM 99% | [8]; at 100.0 µM 99% | [9]; at 11.0 µM 95% | [9]; at 33.0 µM 99% | [9]; at 100.0 µM 99% | [10]; [17] 84% | [10]; [18] 99% | [10]; at 50.0 µM 99.4% | [11]; at 11.0 µM 85% | [11]; at 33.0 µM 99% | [11]; at 100.0 µM 99%

CCCCCc1c(CCCC)c(=O)[nH]c2cc(CNCC(OC)OC)ccc12
active: [12]; at 33.0 µM 98% | [12]; at 100.0 µM 94% | [13]; at 33.0 µM 98% | [13]; at 100.0 µM 94% | [14]; at 100.0 µM 93% | [15]; at 33.0 µM 98% | [15]; at 100.0 µM 94% | [16]; at 33.0 µM 98% | [16]; [18] 96% | [16]; at 50.0 µM 88.9% | [16]; at 100.0 µM 93% | [1]; at 33.0 µM 98% | [1]; [18] 98% | [1]; at 50.0 µM 91.3% | [1]; at 100.0 µM 95% | [2]; at 11.0 µM 89% | [2]; at 33.0 µM 98% | [2]; at 100.0 µM 93% | [3]; at 50.0 µM 91% | [4]; at 33.0 µM 98% | [4]; at 100.0 µM 94% | [5]; [18] 95% | [5]; at 50.0 µM 86.5% | [6]; at 33.0 µM 98% | [6]; [18] 97% | [6]; at 50.0 µM 91.2% | [6]; at 100.0 µM 94% | [7]; at 33.0 µM 98% | [7]; at 100.0 µM 94% | [8]; at 33.0 µM 98% | [8]; at 100.0 µM 95% | [9]; at 33.0 µM 99% | [9]; at 100.0 µM 95% | [10]; [18] 96% | [10]; at 50.0 µM 87% | [11]; at 33.0 µM 98% | [11]; at 100.0 µM 94%
inactive: [12]; at 1.2 µM 15% | [12]; at 3.7 µM 11% | [12]; at 11.0 µM 26% | [13]; at 1.2 µM 1% | [13]; at 3.7 µM 7% | [13]; at 11.0 µM 20% | [14]; at 1.2 µM -8% | [14]; at 3.7 µM -9% | [14]; at 11.0 µM 3% | [14]; at 33.0 µM 10% | [15]; at 1.2 µM -15% | [15]; at 3.7 µM -11% | [15]; at 11.0 µM 58% | [16]; at 1.2 µM 14% | [16]; at 3.7 µM 19% | [16]; [17] 8% | [16]; at 11.0 µM 52% | [1]; at 1.2 µM -9% | [1]; at 3.7 µM -9% | [1]; [17] -7% | [1]; at 11.0 µM 7% | [2]; at 1.2 µM -23% | [2]; at 3.7 µM 24% | [3]; [17] 8% | [3]; [18] 46% | [4]; at 1.2 µM 0% | [4]; at 3.7 µM 11% | [4]; at 11.0 µM 63% | [5]; [17] 26% | [6]; at 1.2 µM -6% | [6]; at 3.7 µM 4% | [6]; [17] 19% | [6]; at 11.0 µM 31% | [7]; at 1.2 µM 7% | [7]; at 3.7 µM 11% | [7]; at 11.0 µM 28% | [8]; at 1.2 µM -5% | [8]; at 3.7 µM 13% | [8]; at 11.0 µM 52% | [9]; at 1.2 µM 10% | [9]; at 3.7 µM 23% | [9]; at 11.0 µM 69% | [10]; [17] 50% | [11]; at 1.2 µM 10% | [11]; at 3.7 µM 19% | [11]; at 11.0 µM 14%

Cc1cc2nc3ccccc3n2c2ccccc12
active: [16]; [18] 86% | [16]; at 100.0 µM 91% | [8]; at 100.0 µM 80% | [10]; [18] 78%
inactive: [12]; at 1.2 µM -33% | [12]; at 3.7 µM -33% | [12]; at 11.0 µM -56% | [12]; at 33.0 µM -11% | [12]; at 100.0 µM 41% | [13]; at 1.2 µM -53% | [13]; at 3.7 µM -48% | [13]; at 11.0 µM -39% | [13]; at 33.0 µM -31% | [13]; at 100.0 µM -8% | [14]; at 1.2 µM -49% | [14]; at 3.7 µM -24% | [14]; at 11.0 µM -21% | [14]; at 33.0 µM 28% | [14]; at 100.0 µM 63% | [15]; at 1.2 µM -25% | [15]; at 3.7 µM 4% | [15]; at 11.0 µM 6% | [15]; at 33.0 µM 37% | [15]; at 100.0 µM 61% | [16]; at 1.2 µM 2% | [16]; at 3.7 µM -7% | [16]; [17] 0% | [16]; at 11.0 µM 5% | [16]; at 33.0 µM 64% | [16]; at 50.0 µM 41% | [1]; at 1.2 µM -45% | [1]; at 3.7 µM -45% | [1]; [17] -11% | [1]; at 11.0 µM -41% | [1]; at 33.0 µM -30% | [1]; [18] 39% | [1]; at 50.0 µM 56.1% | [1]; at 100.0 µM 8% | [2]; at 1.2 µM -21% | [2]; at 3.7 µM -37% | [2]; at 11.0 µM -36% | [2]; at 33.0 µM -23% | [2]; at 100.0 µM 35% | [3]; [17] -10% | [3]; [18] 29% | [3]; at 50.0 µM 66.7% | [4]; at 1.2 µM -32% | [4]; at 3.7 µM -24% | [4]; at 11.0 µM -30% | [4]; at 33.0 µM -7% | [4]; at 100.0 µM 37% | [5]; [17] 2% | [5]; [18] 60% | [5]; at 50.0 µM 52.6% | [6]; at 1.2 µM -15% | [6]; at 3.7 µM -7% | [6]; [17] 5% | [6]; at 11.0 µM -6% | [6]; at 33.0 µM 5% | [6]; [18] 50% | [6]; at 50.0 µM 69% | [6]; at 100.0 µM 44% | [7]; at 1.2 µM -57% | [7]; at 3.7 µM -45% | [7]; at 11.0 µM -51% | [7]; at 33.0 µM -23% | [7]; at 100.0 µM 45% | [8]; at 1.2 µM -33% | [8]; at 3.7 µM -27% | [8]; at 11.0 µM -7% | [8]; at 33.0 µM 53% | [9]; at 1.2 µM -43% | [9]; at 3.7 µM -35% | [9]; at 11.0 µM -40% | [9]; at 33.0 µM -29% | [9]; at 100.0 µM -13% | [10]; [17] 6% | [10]; at 50.0 µM 65.9% | [11]; at 1.2 µM -24% | [11]; at 3.7 µM -23% | [11]; at 11.0 µM -10% | [11]; at 33.0 µM -8% | [11]; at 100.0 µM 29%
